Assay results: PubChem BioAssay AID1159580 (chemical genetic matrix, 2015)
About 2,000 (36%) of roughly 5,500 compounds were called active. About 18% were inconclusive and are not listed. No stated cut-off is given here; in the data, active means normalized growth mostly below about 0.91 (no sharp cut-off); inconclusive means no clear call, values can overlap the other calls; inactive means mostly above about 0.92. Some of the results follow.

Experiment: chemical genetic growth profiling, strain panel (AID 1159580);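 further: tested at 20 µM; growth read once vehicle control cultures reached saturation at 30 °C; 1 = growth at the plate median or of vehicle wells; lower values mean less growth of the strain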
Details: S. cerevisiae deletion strains, growth OD
[1] = locus YAL013W, strain DEP1, hits give low values
[2] = locus YBR229C, strain ROT2, hits give low values
[3] = locus YCL061C, strain MRC1, hits give low values
[4] = locus YDL101C, strain DUN1, hits give low values
[5] = locus YDR150W, strain NUM1, hits give low values
[6] = locus YEL061C, strain CIN8, hits give low values
[7] = locus YGR078C, strain PAC10, hits give low values
[8] = locus YHR030C, strain SLT2, hits give low values
[9] = locus YHR087W, strain rtc3, hits give low values
[10] = locus YJR043C, strain POL32, hits give low values
[11] = locus YJR075W, strain HOC1, hits give low values
[12] = locus YLR039C, strain RIC1, hits give low values
[13] = locus YLR058C, strain SHM2 (second series), hits give low values
[14] = locus YLR085C, strain ARP6, hits give low values
[15] = locus YLR262C, strain YPT6, hits give low values
[16] = locus YML094W, strain GIM5, hits give low values
[17] = locus YMR219W, strain ESC1, hits give low values
[18] = locus YMR263W, strain SAP30, hits give low values
[19] = locus YNL153C, strain GIM3, hits give low values
[20] = locus YNL298W, strain CLA4 (second series), hits give low values
[21] = locus YNL322C, strain KRE1, hits give low values
[22] = locus YNR030W, strain Alg12, hits give low values
[23] = locus YPL055C, strain LGE1, hits give low values
[24] = locus YPL241C, strain CIN2, hits give low values
[25] = locus YPR135W, strain CTF4, hits give low values

Measured: normalized growth

CCOC(=O)CNc1ccc(Cl)c(Cl)c1
inactive: [1] 0.949 | [2] 0.969 | [3] 0.977 | [4] 0.974 | [5] 0.967 | [6] 0.986 | [7] 0.958 | locus YGR229C, strain SMI1, hits give low values 0.998 | [8] 0.746 | [9] 0.978 | locus YJL187C, strain SWE1, hits give low values 0.973 | [10] 0.974 | [11] 0.927 | [12] 0.971 | [13] 0.97 | [14] 0.876 | [15] 0.975 | [16] 0.973 | [17] 0.974 | [18] 0.946 | locus YMR307W, strain GAS1, hits give low values 0.986 | [19] 0.962 | [20] 0.931 | [21] 0.971 | [22] 0.995 | [23] 0.87 | [24] 1 | [25] 0.906

CCOC(=O)C(c1ccccc1)C(Nc1ccc(Cl)c(Cl)c1)c1ccccn1 (stereo not given)
inactive: [1] 1.01 | [2] 1.01 | [3] 1.02 | [4] 1.03 | [5] 1.02 | [6] 0.996 | [7] 1.01 | [8] 1.11 | [9] 0.986 | [10] 1.03 | [11] 1.03 | locus YKL190W, strain CNB1, hits give low values 1.01 | [13] 1.01 | [14] 1.02 | [15] 1.15 | [16] 1.01 | [17] 1 | [18] 0.985 | locus YNL128W, strain TEP1, hits give low values 1.03 | [19] 1.01 | [20] 1.01 | [21] 1.01 | [22] 1.01 | [23] 0.995 | [24] 1.01 | [25] 1.01
active: [12] 1.21 [resistant]
